The record followed here is PubChem BioAssay.

Activity calls are given as the source filed them.

The target of one test is Albumin (Bos taurus) (UniProt P02769). The test can be described thus: compounds binding labelled BSA control protein – biochemical, small-molecule microarray, Alexa647 label, 635/667 nm fluorescence, artefact control for SMM control protein annotation, profiling panel (AID 1118).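 Further: score merges 667 nm emission intensity and signal-to-noise per printed compound spot.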 To be noted: BSA-A647 binding, fluorescence 635 nm, higher = more signal.
Albumin (Bos taurus), sequence (P02769 whole entry, looked up): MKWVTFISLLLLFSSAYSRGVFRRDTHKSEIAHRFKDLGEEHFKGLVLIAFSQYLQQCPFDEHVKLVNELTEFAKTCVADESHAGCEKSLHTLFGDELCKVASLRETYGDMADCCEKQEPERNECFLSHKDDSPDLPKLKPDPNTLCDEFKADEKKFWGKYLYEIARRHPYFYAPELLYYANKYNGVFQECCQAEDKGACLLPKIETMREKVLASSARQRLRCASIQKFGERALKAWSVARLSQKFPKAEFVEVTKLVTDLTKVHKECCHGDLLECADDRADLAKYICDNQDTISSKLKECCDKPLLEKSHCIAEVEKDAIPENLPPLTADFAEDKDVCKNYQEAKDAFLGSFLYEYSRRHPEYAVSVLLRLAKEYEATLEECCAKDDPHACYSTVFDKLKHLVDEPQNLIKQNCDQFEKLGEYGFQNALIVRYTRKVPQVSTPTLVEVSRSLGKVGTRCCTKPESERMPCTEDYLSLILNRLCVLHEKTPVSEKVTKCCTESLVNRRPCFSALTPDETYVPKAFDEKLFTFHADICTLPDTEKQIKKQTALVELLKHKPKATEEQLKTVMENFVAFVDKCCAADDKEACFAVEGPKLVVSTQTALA
Test [1] is described as follows: probe aXIP binding to arrayed compounds – biochemical, NeuroSMM set, 635/667 nm fluorescence, primary screen (AID 1119).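 Further: probe is the protein aXip251-270 applied at 1 µg/mL to compound-printed slides; binding of probe to printed compounds measured as 667 nm fluorescence plus signal to noise.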 To be noted: small-molecule microarray, higher = more signal, called active from +8 up or from −8 down.
Test [2] can be described thus: probe aNOTCH3 binding on compound microarray – biochemical, small-molecule microarray, 635/667 nm fluorescence, primary screen (AID 1120).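 Further: probe is a biotin-tagged antibody raised against NOTCH3 rather than NOTCH3 protein; score merges spot fluorescence near 667 nm with spot signal to noise.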 The following applies: higher = more signal.
Test [3] in a line: probe aNOTCH2 binding on compound microarray – biochemical, small-molecule microarray, 635/667 nm fluorescence, primary screen (AID 1121).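 Further: score merges feature fluorescence read at 667 nm with its signal to noise.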 To be noted: higher = more signal.
Test [4] concerns the target Carbonic anhydrase 2 (Homo sapiens) (UniProt P00918). Briefly: compounds binding carbonic anhydrase 2 – biochemical, small-molecule microarray, Alexa647-labelled CAII, profiling panel (AID 1122). The following applies: CAII-A647 binding fluorescence, higher = more signal.
A short description of test [5]: COS7 lysate on small-molecule microarray, probe aHis, 635 nm (AID 1123).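 Further: z-score combines 667nm fluorescence intensity with signal-to-noise per printed compound spot.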 To be noted: COS7 cell lysate, fluorescence, higher = more signal.
The nature of test [6]: probe aLAP1 signal on lysate-treated microarray – cell lysate, small-molecule microarray, COS7 lysate, primary screen (AID 1124).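 Further: lysate comes from COS7 cells expressing LAP1 and is applied at 0.3 µg/mL; score merges spot fluorescence near 667 nm with signal-to-noise over triplicate slides.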 The following applies: probe aLAP1, fluorescence, higher = more signal.
The next test relates to Sam68 (KHDRBS1). The test can be described thus: compounds binding KHDRBS1 protein – biochemical, small-molecule microarray, 635 nm fluorescence, primary screen (AID 1125).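 Further: score merges 667 nm channel intensity with signal to noise over triplicate slides.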 The following applies: higher = more signal.
Test [7] relates to Chordin-like protein 2 (CHRDL2). The test can be described thus: compounds binding chordin-like 2 – biochemical, small-molecule microarray, 635 nm fluorescence, primary screen (AID 1126).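 Further: printed compound slides probed with Chrdl2 protein at 4 µg/mL for 1 h at 4 C; score merges 667 nm emission intensity with signal to noise over three replicate slides.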 To be noted: fluorescence 635 nm, higher = more signal.
For test [8], the target named is Concanavalin-A (Canavalia ensiformis) (UniProt P02866). The test can be described thus: compounds binding concanavalin A lectin – biochemical, small-molecule microarray, Alexa647 label, 635 nm, artefact control for SMM control protein annotation, primary screen (AID 1127).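 Further: z combines 667 nm emission intensity with signal-to-noise across three replicate slides.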 To be noted: ConA-A647 binding fluorescence, higher = more signal.
Concanavalin-A (Canavalia ensiformis), sequence (P02866 whole entry, looked up): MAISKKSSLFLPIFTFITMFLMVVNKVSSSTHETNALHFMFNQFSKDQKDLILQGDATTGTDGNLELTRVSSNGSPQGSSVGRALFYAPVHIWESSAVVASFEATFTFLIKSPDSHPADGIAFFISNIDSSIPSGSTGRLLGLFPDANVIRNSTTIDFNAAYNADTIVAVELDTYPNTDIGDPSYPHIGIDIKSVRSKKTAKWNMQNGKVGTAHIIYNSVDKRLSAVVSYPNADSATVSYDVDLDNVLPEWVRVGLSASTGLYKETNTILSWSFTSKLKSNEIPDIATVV
Test [9] in a line: compounds binding Alexa647 anti-His antibody – biochemical, small-molecule microarray, 635 nm fluorescence, artefact control for SMM control protein annotation, primary screen (AID 1128).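 Further: score merges feature fluorescence with signal-to-noise for each printed compound spot.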 To be noted: higher = more signal.
Test [10] has as its system Human papillomavirus type 1a E7 protein (residues 1-88). The test can be described thus: HPV1a E7 small-molecule binders, primary screen, biochemical, small-molecule microarray, residues 1-88, 635 nm (AID 1129). The following applies: small-molecule microarray binding, fluorescence 635 nm; higher = more signal.
Test [11] concerns the target Focal adhesion kinase 1 (Homo sapiens) (UniProt Q05397). The test can be described thus: PTK2 protein binding on printed compound slides – biochemical, small-molecule microarray, 635/667 nm fluorescence, BSA, DTT, primary screen (AID 1130).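 Further: composite of spot emission at 667 nm and signal to noise over triplicate slides.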 The following applies: 635 nm fluorescence, higher = more signal.
Test [12] deals with Fibrinogen (Alexa647-labelled). Briefly: Alexa647-fibrinogen binding to printed small molecules – biochemical, small-molecule microarray, 635/667 nm fluorescence, artefact control for SMM control-protein annotation, profiling panel (AID 1131).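 Further: z-score merges 667 nm fluorescence with per-spot signal-to-noise over triplicate slides.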 The following applies: fibrinogen-A647 binding fluorescence, higher = more signal.
Test [13] addresses Follistatin (Homo sapiens) (UniProt P19883). Briefly: FST protein binding to printed compounds – biochemical, small-molecule microarray, 635/667 nm fluorescence, primary screen (AID 1132). The following applies: 635 nm fluorescence, higher = more signal.
The target of test [14] is Fibroblast growth factor 2 (Homo sapiens) (UniProt P09038). Briefly: basic fibroblast growth factor binding to printed compounds – biochemical, small-molecule microarray, 635/667 nm fluorescence, primary screen (AID 1133). To be noted: FGF2, fluorescence 635/667, higher = more signal.
Fibroblast growth factor 2 (Homo sapiens), sequence (P09038 whole entry, looked up): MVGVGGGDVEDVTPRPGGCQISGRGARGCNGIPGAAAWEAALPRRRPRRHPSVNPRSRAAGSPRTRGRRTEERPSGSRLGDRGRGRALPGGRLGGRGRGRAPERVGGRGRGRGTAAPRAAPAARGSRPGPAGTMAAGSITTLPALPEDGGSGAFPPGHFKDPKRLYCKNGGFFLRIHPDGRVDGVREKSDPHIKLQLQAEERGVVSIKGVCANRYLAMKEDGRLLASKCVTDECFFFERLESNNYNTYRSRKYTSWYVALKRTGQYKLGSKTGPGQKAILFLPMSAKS
The nature of test [15]: JC-1 mitochondrial potential readout, lung cancer cells – cell-based, A549, JC-1 fluorescence, basal, 24 h, 100 nL, profiling panel (AID 1138).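 Further: A549 lung adenocarcinoma cells under basal conditions with no added stimulus; test concentration not given here.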 To be noted: higher = more signal.
The subject of the next test is Lefty1. The test can be described thus: Lefty1 protein binding to printed compounds – biochemical, small-molecule microarray, 635/667 nm fluorescence, primary screen (AID 1139). To be noted: fluorescence 635/667, higher = more signal.
Test [16] deals with wheat germ agglutinin (Triticum aestivum), Alexa647-labelled. Briefly: Alexa647-WGA lectin binding to printed small molecules – biochemical, small-molecule microarray, 635/667 nm fluorescence, artefact control for SMM control-protein annotation, profiling panel (AID 1140).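 Further: score merges 667 nm feature emission with signal to noise over triplicate slides.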 The following applies: WGA-A647 binding, 635 nm fluorescence, higher = more signal.
Test [17] concerns the target Luciferin 4-monooxygenase (Photinus pyralis) (UniProt P08659). The test can be described thus: inhibition of purified Photinus pyralis luciferase – biochemical, luminescence, purified enzyme, 2006 set, primary screen (AID 1141).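 Further: cell-free assay with purified firefly luciferase at 100 ng per well in PBS; test concentration not given here.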 The following applies: purified firefly luciferase, SteadyGlo luminescence, 30 min; higher = more signal, called active from +8 up or from −8 down.

Focal adhesion kinase 1 (Homo sapiens), sequence (Q05397 whole entry, looked up): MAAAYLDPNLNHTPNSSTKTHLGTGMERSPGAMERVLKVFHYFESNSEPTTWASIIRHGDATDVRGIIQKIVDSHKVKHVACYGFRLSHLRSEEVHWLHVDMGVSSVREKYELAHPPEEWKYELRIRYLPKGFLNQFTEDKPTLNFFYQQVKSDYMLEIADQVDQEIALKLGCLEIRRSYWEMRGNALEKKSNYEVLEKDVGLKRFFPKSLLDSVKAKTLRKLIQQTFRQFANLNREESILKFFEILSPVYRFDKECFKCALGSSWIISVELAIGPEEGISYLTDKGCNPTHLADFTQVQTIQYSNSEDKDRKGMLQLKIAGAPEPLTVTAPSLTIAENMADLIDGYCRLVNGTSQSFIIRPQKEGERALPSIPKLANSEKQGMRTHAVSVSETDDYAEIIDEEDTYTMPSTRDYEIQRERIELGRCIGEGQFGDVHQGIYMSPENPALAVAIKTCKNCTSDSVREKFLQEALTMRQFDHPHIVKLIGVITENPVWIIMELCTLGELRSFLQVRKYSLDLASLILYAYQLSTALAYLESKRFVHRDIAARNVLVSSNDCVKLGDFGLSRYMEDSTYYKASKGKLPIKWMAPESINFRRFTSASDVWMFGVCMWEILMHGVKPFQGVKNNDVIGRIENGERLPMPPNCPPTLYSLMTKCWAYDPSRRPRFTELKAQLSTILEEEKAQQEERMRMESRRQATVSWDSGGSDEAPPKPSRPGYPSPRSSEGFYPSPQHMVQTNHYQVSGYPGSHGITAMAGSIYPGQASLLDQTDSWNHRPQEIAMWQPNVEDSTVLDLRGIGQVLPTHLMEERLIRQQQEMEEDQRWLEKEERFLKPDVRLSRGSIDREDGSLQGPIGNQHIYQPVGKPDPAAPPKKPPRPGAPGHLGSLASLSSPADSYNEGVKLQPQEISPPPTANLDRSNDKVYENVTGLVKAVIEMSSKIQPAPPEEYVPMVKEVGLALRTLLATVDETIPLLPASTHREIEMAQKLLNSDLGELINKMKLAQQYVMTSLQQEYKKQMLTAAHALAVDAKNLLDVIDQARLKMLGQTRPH
Luciferin 4-monooxygenase (Photinus pyralis), sequence (P08659 whole entry, looked up): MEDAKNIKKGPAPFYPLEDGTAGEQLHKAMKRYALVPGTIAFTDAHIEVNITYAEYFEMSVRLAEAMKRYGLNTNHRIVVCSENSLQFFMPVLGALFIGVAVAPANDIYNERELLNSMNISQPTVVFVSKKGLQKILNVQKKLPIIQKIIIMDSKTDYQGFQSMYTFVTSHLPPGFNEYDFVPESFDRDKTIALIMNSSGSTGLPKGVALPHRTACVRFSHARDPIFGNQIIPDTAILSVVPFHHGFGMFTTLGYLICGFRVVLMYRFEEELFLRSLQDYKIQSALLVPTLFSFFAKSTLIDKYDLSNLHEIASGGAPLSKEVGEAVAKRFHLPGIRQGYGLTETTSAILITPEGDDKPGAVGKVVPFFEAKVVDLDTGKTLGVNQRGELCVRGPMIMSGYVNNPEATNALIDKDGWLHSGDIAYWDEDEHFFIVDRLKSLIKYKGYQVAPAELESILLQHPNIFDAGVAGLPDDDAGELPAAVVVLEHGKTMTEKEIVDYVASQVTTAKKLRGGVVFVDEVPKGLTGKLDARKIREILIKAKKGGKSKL
Follistatin (Homo sapiens), sequence (P19883 whole entry, looked up): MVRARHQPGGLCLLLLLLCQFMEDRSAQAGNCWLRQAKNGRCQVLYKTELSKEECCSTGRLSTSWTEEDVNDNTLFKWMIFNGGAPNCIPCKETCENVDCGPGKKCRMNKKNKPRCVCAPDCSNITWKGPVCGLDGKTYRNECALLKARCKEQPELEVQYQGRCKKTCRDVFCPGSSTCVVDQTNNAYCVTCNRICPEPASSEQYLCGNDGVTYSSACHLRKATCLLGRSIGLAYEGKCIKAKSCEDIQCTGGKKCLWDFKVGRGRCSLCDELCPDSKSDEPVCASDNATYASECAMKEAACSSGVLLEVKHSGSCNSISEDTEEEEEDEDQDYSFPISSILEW

Take `COC(=O)c1ccc(C#CC(NP(=O)(c2ccccc2)c2ccccc2)c2ccccc2)cc1` (stereo not given): the composite z-score in the test with Albumin (Bos taurus) is 1; in test [2], 0.272; in [3] it was 0.335; in test [4], 1.1; in [5], 2.59; in test [6], -0.0375. In addition, the composite z-score with Sam68 (KHDRBS1) is 1.08; in test [7] it was 1.49; in test [8], 1.15; in test [9], 0.15; in test [10], 1.18; in test [11], 0.671. Moreover, the composite z-score is 0.963 in [12]; 1.41 in test [13]; -0.0037 in test [14]; 0.468 in the test on Lefty1; 1.43 in [16]. Besides, in [1], the composite Z-score is 0.444 (inactive). Also, the z-score in test [15] was 1.53; in test [17] it was 0.853 (inactive).
In the case of `CCN1C(C)=C(C(=O)OC)[C@@H](c2ccccc2)N2C(=O)[C@@]3(C(=O)OC)O[C@@]12[C@@H]1C(=O)N(C)C(=O)[C@@H]13`, the composite z-score is 0.216 with Albumin (Bos taurus); 0.19 in test [2]; -0.141 in [3]; 0.752 in test [4]; 0.32 in test [5]; 0.164 in test [6]. The composite z-score with Sam68 (KHDRBS1) was 0.686; in test [7] it was 1.01; in test [8], 0.418; in test [9], 1.65; in test [10], 0.812; in [11], -0.23. Besides, the composite z-score in test [12] was 0.819; in test [13], 0.968; in test [14], 0.916; with Lefty1, 0.819; in test [16], 1.12. The composite Z-score in test [1] was 0.0523 (inactive). The z-score in test [15] was 0.842; in test [17], -0.701 (inactive).
Consider `CO[C@H]1COC(=O)CC=C[C@H](C)COC(=O)[C@@H](OCc2ccccc2)C=C[C@@H]1C`, for which the composite z-score was -0.877 with Albumin (Bos taurus); -0.308 in [2]; -0.14 in test [3]; -0.394 in test [4]; -0.234 in test [5]; 0.0842 in [6]. Besides, the composite z-score is 0.379 in the test on Sam68 (KHDRBS1); 1.51 in test [7]; -0.602 in [8]; 0.507 in [9]; -0.67 in test [10]; -0.3 in test [11]. In addition, the composite z-score in [12] is -0.418; in [13], 1.56; in test [14] it was 1.83; in the test on Lefty1, 1.69; in test [16] it was -0.726. For the same compound, in [1], the composite Z-score was 2.71 (inactive). Also, the z-score was 0.33 in test [15] and -0.275 (inactive) in test [17].
Take `COCCOC(=O)N1C(=O)[C@@]2(c3ccccc31)[C@H](C(=O)N1CCc3cc(OC)c(OC)cc3C1)[C@H]1C(=O)O[C@H](c3ccccc3)[C@H](c3ccccc3)N1[C@@H]2c1ccccc1OCCO`: the composite z-score with Albumin (Bos taurus) was 0.484; in [2], 0.0556; in test [3], -0.0607; in [4] it was 0.441; in test [5], 1.24; in test [6], 0.0221. The composite z-score came to 1.3 with Sam68 (KHDRBS1); 0.107 in [7]; 1.17 in test [8]; 1.86 in test [9]; 1.18 in test [10]; 0.989 in test [11]. For the same compound, the composite z-score in [12] was found to be 0.938; in [13] it was 1.13; in test [14], 0.349; in the test with Lefty1, 0.762; in test [16], 1.02. Also, the composite Z-score in test [1] is 0.497 (inactive). Besides, the z-score was 0.679 in test [15] and -1.69 (inactive) in test [17].
For the compound `CCCC/C=C/[C@H]([C@@H](O)Cc1ccccc1)N(CC#Cc1ccccc1)Cc1ccccc1Br`, the composite z-score with Albumin (Bos taurus) was -0.861; in test [2], -0.346; in test [3] it was -0.171; in [4] it was -0.382; in test [5], 0.0748; in test [6], 0.006. Also, the composite z-score was -0.61 in the test on Sam68 (KHDRBS1); -1.64 in [7]; -0.89 in test [8]; 0.0428 in [9]; -0.462 in test [10]; -0.219 in [11]. For the same compound, the composite z-score in test [12] is -0.986; in [13] it was -1.59; in [14] it was -1.37; in the test with Lefty1, -1.84; in [16] it was -0.788. Further, the composite Z-score in test [1] was 0.911 (inactive). The z-score was 1.03 in [15] and -1.12 (inactive) in test [17].
